Measured values as given in PubChem BioAssay AID602405 (Broad Institute, 2012).
About 350 (0.097%) of roughly 360,000 compounds were called active. The entries come from a sample that favours actives as a whole. Values without a mark were called inactive. Rule as the data show it: active = inhibition above about 16% (passing the limit was not always enough); inconclusive = no clear call, values can overlap the other calls; inactive = below that.

Tested on: UDP-N-acetylbacillosamine N-acetyltransferase PglD (Campylobacter jejuni)
Test: C. jejuni PglD acetyltransferase inhibitors, primary screen, biochemical, DTNB colorimetric, single point (AID 602405)
Conditions: purified PglD enzyme, DTNB colorimetric CoA detection; at 12.5 µM; active compounds read high

Compound	inhibition
C[C@H]1CN([C@@H](C)CO)C(=O)c2cc(NC(=O)Cn3cnnn3)ccc2O[C@H]1CN(C)S(C)(=O)=O	-4.84%
N#C[C@H]1[C@@H](c2ccc(-c3ccccc3F)cc2)[C@H](CO)N1C(=O)c1ccccn1	-0.127%
COc1ccc(S(=O)(=O)N(C)C[C@H]2OCCCC[C@H](C)Oc3ccc(NC(=O)Nc4ccc(F)cc4)cc3C(=O)N([C@@H](C)CO)C[C@H]2C)cc1	-0.001%
O=C(C[C@H]1C[C@@H]2c3cc(NC(=O)C4CCC4)ccc3O[C@@H]2[C@@H](CO)O1)NCCN1CCCCC1	3.36%
C[C@@H](NC(=O)[C@H]1[C@H](CO)[C@H]2Cn3c(cccc3=O)[C@H]2N1C(=O)C1CC1)c1ccccc1	-3.9%
CN1C(=O)c2cc(NC(=O)C3CC3)ccc2OC[C@@H]2O[C@H](CC(=O)NCC3CCCCC3)CC[C@@H]21	0.676%
COc1ccc(S(=O)(=O)Nc2ccc3c(c2)C(=O)N([C@H](C)CO)C[C@@H](C)[C@H](CN(C)S(=O)(=O)c2ccc(C)cc2)O3)cc1	4.85%
C[C@H](CO)N1C[C@H](C)[C@@H](CN(C)Cc2ccc3c(c2)OCO3)Oc2c(NC(=O)C3CCOCC3)cccc2C1=O	-0.262%
CCCOc1ccc(F)cc1-c1cc(C(=O)Nc2ccc(F)c(Cl)c2)[nH]n1	-24.9%
Cc1noc(C)c1S(=O)(=O)Nc1ccc2c(c1)C(=O)N([C@@H](C)CO)C[C@@H](C)[C@H](CN(C)Cc1ccc(-c3ccccc3)cc1)O2	-0.726%
COc1cccc(C(=O)Nc2ccc3c(c2)C(=O)N(C)[C@H]2CC[C@H](CC(=O)N[C@@H](C)c4ccccc4)O[C@H]2CO3)c1	0.936%
O=C(C[C@@H]1CC[C@@H]2[C@H](COC[C@H](O)CN2Cc2cccc(F)c2)O1)NCc1ccncc1	-0.388%
COc1ccc(S(=O)(=O)NC(C)C(=O)N2CCCCCC2)cc1 (stereo not drawn)	2.86%
Cc1ccc(NC(=O)CNCc2ccccn2)cc1S(=O)(=O)N(C)C	20.4% (active)
CCCN1C[C@H](C)[C@@H](OC)CN(C)C(=O)c2ccc(NC(=O)C3CCOCC3)cc2OC[C@H]1C	0.0955%
Cc1ccc(C(=O)N/C(=C/c2cccnc2)C(=O)O)cc1	-2.85%
O=C(NCCc1ccc(Cl)cc1)C1CCCN1C(=O)NCc1ccccc1 (stereo not drawn)	1.86%
COCCNC(=O)C[C@H]1CC[C@@H]2[C@H](COc3ccc(NC(=O)Nc4cccc(F)c4)cc3C(=O)N2C)O1	0.139%
Cc1noc(C)c1S(=O)(=O)N(C)C[C@@H]1Oc2ccc(NC(=O)C3CC3)cc2CC(=O)N([C@@H](C)CO)C[C@@H]1C	-3.27%
Cc1noc(C)c1NC(=O)Nc1ccc2c(c1)C(=O)N([C@H](C)CO)C[C@H](C)[C@H](CN(C)C(=O)C1CCCCC1)OCCCC[C@@H](C)O2	0.321%
CC(C)CN(C[C@@H]1N[C@@H](CO)[C@H]1c1ccccc1)C(=O)CN(C)C	5.57%
C[C@@H]1CN([C@@H](C)CO)S(=O)(=O)c2ccc(C#Cc3cccnc3)cc2O[C@@H]1CN(C)C(=O)CN(C)C	0.034%
CCCNC(=O)C[C@@H]1C[C@@H]2c3cc(N(C)C)ccc3O[C@@H]2[C@H](CO)O1	-5.6%

Compound	inhibition
Cc1noc(C)c1NC(=O)N(C)C[C@@H]1Oc2ccc(NS(C)(=O)=O)cc2C(=O)N([C@H](C)CO)C[C@@H]1C	-1.3%
C[C@@H]1CN([C@H](C)CO)S(=O)(=O)c2ccc(/C=C/c3ccccc3)cc2O[C@@H]1CN(C)C(=O)Nc1ccc(F)cc1	4.65%
CSc1ccc(S(=O)(=O)NCc2ccc(Cl)cc2)cc1	26.5% (active)
O=C(COc1ccc(Br)cc1)OCC(=O)c1ccc[nH]1	0.716%
O=C(NCCS(=O)(=O)NCc1ccc(Cl)cc1)c1ccccc1	0.839%
C[C@H]1CN([C@@H](C)CO)C(=O)c2cccc(NC(=O)C3CCOCC3)c2O[C@H]1CN(C)S(C)(=O)=O	-0.415%
O=C(C[C@@H]1CC[C@@H](NC(=O)C2CC2)[C@H](CO)O1)NCc1ccncc1	-0.635%
CC=Cc1ccc2n(c1=O)C[C@@H]1[C@@H](CO)[C@H](C(=O)N3CCCCC3)[C@H]2N1C(=O)C1CCC1 (mixture of isomers)	2.61%
C=CC1=C(C(=O)O)N2C(=O)[C@@H](NC(=O)/C(=N/OCC(=O)O)c3csc(N)n3)[C@H]2SC1	71% (active)
CN(C)/C=C1\C=C(c2ccccc2)OC1=O	-0.491%
CCCNC(=O)C[C@H]1C[C@@H]2c3cc(NC(=O)c4ccc5c(c4)OCO5)ccc3O[C@@H]2[C@@H](CO)O1	-7.26%
COc1ccc(-c2ccc3c(c2)O[C@@H](CN(C)CC2CCOCC2)[C@@H](C)CN([C@@H](C)CO)S3(=O)=O)cc1	-0.251%
O=C(Nc1ccc(Sc2ccc(Br)cc2)cc1)c1ccco1	20.2% (active)
CC(C)NC(=O)Nc1ccc2c(c1)C(=O)N([C@H](C)CO)C[C@@H](C)[C@@H](CN(C)S(=O)(=O)c1ccc(Cl)cc1)OCCCC[C@H](C)O2	1.05%
CCC(=O)Nc1ccc2c(c1)C(=O)N(C)[C@@H]1CC[C@@H](CC(=O)N[C@@H](C)c3ccccc3)O[C@@H]1CO2	2.31%
C[C@H]1CCCCO[C@H](CN(C)CC2CC2)[C@@H](C)CN([C@@H](C)CO)C(=O)c2cc(NS(C)(=O)=O)ccc2O1	32%
CCCNC(=O)N1C[C@@H](O)COC[C@@H]2O[C@@H](CC(=O)O)CC[C@H]21	-1.59%
C[C@@H]1CCCCO[C@@H](CN(C)C(=O)Cc2ccccc2)[C@@H](C)CN([C@@H](C)CO)C(=O)c2cc(NC(=O)c3ccccc3)ccc2O1	-0.412%
COc1ccc(CNC(=O)C[C@H]2CC[C@@H]3[C@H](COc4ccc(NC(=O)C5CC5)cc4C(=O)N3C)O2)cc1	-0.548%
CO[C@@H]1CN(C)C(=O)c2cc(NC(=O)C3CC3)ccc2OC[C@H](C)N(Cc2ccc(F)cc2)C[C@@H]1C	-0.858%
C/C=C/c1ccc2c(c1)O[C@H](CN(C)C(C)=O)[C@H](C)CN([C@H](C)CO)S2(=O)=O	-0.698%
CC(C)CC#Cc1ccc2c(c1)O[C@H](CN(C)C(=O)CC1CC1)[C@@H](C)CN([C@@H](C)CO)S2(=O)=O	0.792%
C[C@H](CO)N1C[C@H](C)[C@H](CN(C)C(=O)Nc2ccc(C(F)(F)F)cc2)Oc2ccc(N(C)C)cc2CC1=O	1.24%

Compound	inhibition
CC(C)NC(=O)N[C@H]1C=C[C@H](CC(=O)NCCN2CCCC2)O[C@@H]1CO	0.57%
O=C(C[C@@H]1CC[C@H](NC(=O)C2CC2)[C@H](CO)O1)NCc1ccccc1Cl	-4.45%
CC=Cc1ccc2n(c1=O)C[C@H]1[C@H](CO)[C@@H](C(=O)NCc3ccncc3)N(Cc3cncnc3)[C@@H]21 (mixture of isomers)	-1.52%
CC(C)(C)c1ccc(CN2C(=O)c3ccccc3S2(=O)=O)cc1	41.7% (active)
C[C@@H]1CN([C@@H](C)CO)C(=O)c2cc(NC(=O)CCCN(C)C)ccc2O[C@@H](C)CCCCO[C@H]1CN(C)Cc1ccc2c(c1)OCO2	-1.38%
C[C@H]1CN([C@@H](C)CO)S(=O)(=O)c2ccc(C#Cc3ccccc3F)cc2O[C@@H]1CN(C)C(=O)c1ccc2c(c1)OCO2	1.7%
CN(C)C(=O)c1cccc(-c2ccc3c(c2)[C@@H]2[C@@H](CCN2Cc2nccs2)[C@@H](CO)N3)c1	0.288%
CCC(=O)Nc1ccc2c(c1)C(=O)N(C)C[C@@H](OC)[C@H](C)CN(Cc1ccccc1C(=O)O)[C@@H](C)CO2	1.3%
COc1ccc(CN(C)C[C@@H]2OCCCC[C@H](C)Oc3ccc(NS(C)(=O)=O)cc3C(=O)N([C@@H](C)CO)C[C@H]2C)cc1	-1.59%
CC(=O)Nc1ccc(OC(=O)COc2ccc(Br)cc2)cc1	83.3% (active)
COc1ccccc1CNC(=O)C[C@@H]1CC[C@@H]2[C@@H](COc3ccc(NC(=O)Nc4ccc(F)c(F)c4)cc3C(=O)N2C)O1	0.834%
O=C(C[C@H]1CC[C@H](NC(=O)Nc2ccc(C(F)(F)F)cc2)[C@H](CO)O1)NCCN1CCCC1	-2.91%
CO[C@@H]1CC[C@@H]2CCOc3ccc(C#N)cc3C(=O)N(C)C[C@@H](OC)[C@@H](C)C(=O)N(C)C[C@H]1O2	2.01%
CO[C@H]1CN(C)C(=O)c2ccc(NC(=O)C3CC3)cc2OC[C@@H](C)N(C)C[C@H]1C	4.48%
C[C@H](CO)N1C[C@H](C)[C@H](CN(C)Cc2ccc(C(=O)Nc3ccccc3N)cc2)Oc2c(NC(=O)Nc3ccccc3)cccc2C1=O	1.92%
C[C@@H]1CCCCO[C@H](CN(C)Cc2ccc(C(F)(F)F)cc2)[C@@H](C)CN([C@@H](C)CO)C(=O)c2cc(NC(=O)c3ccncc3)ccc2O1	3.05%
C[C@H](CO)N1C[C@H](C)[C@H](CN(C)Cc2ccccc2)Oc2ccc(NC(=O)Cc3ccccc3)cc2C1=O	-3.27%
C[C@H](CO)N1C[C@H](C)[C@H](CN(C)S(=O)(=O)c2ccccc2)Oc2cc(Br)ccc2S1(=O)=O	-0.169%
Cc1ccc(CN(CC(=O)NCC2CCCO2)S(=O)(=O)c2ccc(C)cc2)cc1 (stereo not drawn)	-1.95%
O=C(NNC(=O)c1ccco1)Nc1ccccc1	3.41%
Cc1ccc(S(=O)(=O)NCCC(=O)NCc2ccc(Cl)cc2)cc1C	-81.7%
C[C@@H]1CN([C@H](C)CO)S(=O)(=O)c2ccc(C#CCN(C)C)cc2O[C@@H]1CN(C)C(=O)C1CCCCC1	-0.634%
